# Hits are enriched below; roughly 19% of the tested compounds scored in any of these assays.
# Giardia kill = Giardia lamblia killing; 340,000 tested, 0.15% active; Giardia lamblia trophozoite viability; activity change, % at 7.66 µM, hits read low; in the data active = activity change below about -80%; inconclusive = between about -30% and that limit;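 also: parasites exposed to compound for two days anaerobically before the ATP read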
#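 Each well holds 100 Giardia trophozoites and compound. After two days (48 hrs) at 37 deg C in anaerobic conditions, ATP is quantified by luminescence.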
# TDP1 cell CPT = DT40-hTDP1 cell growth loss with CPT; chicken DT40 Tdp1-/-;hTDP1 cells + 20 nM CPT, ATP luminescence, 48 h; Potency, µM (titrated, usually from 46.2 µM), for inactives: at the top dose activity change, negative = growth inhibition, actives largely listed as inhibitors; 420,000 tested, 12% active; also: potency is read from the fitted curve at half-maximal effect; nearly all actives have a fitted effect of over 55% in size
#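 Chicken DT40 Tdp1-/- cells stably complemented with human TDP1 were seeded at 400 cells/well in medium containing 20 nM camptothecin, exposed to pin-transferred compounds, and grown at 37 °C for at least 48 hr. Viability was read as ATP luminescence.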
# IL1B secr inh = blocks inflammasome-driven IL-1 beta release; THP-1 LPS/ATP IL-1B secretion, AlphaLISA, 16 h; active compounds read low; activity change, % at 57.5 µM; 360,000 tested, 4.7% active; AID 743279; in the data active = activity change below about -50%; inconclusive = mostly about -30% to -49%
#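 THP-1 cells pretreated 1 hr with compounds (up to 57.5 uM final), then stimulated with LPS (250 ng/mL final) plus ATP (1.25 mM final); secreted IL-1B measured by AlphaLISA after 16 hr, decreased signal indicating inhibition.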
# ELG1 repair inh = blocks ELG1-dependent DNA repair in HEK293T cells; HEK293T ELG1-luciferase reporter, luminescence, 16 h; DNA damage induced by 5-fluorouridine; 330,000 tested, 2.3% active; Potency, µM (doses to about 46.1 µM), without a hit: top-dose activity change, negative = inhibition, usual class: inhibitors; also: potency is read from the fitted curve at half-maximal effect; nearly all actives have a fitted effect of over 55% in size
#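 DMSO vehicle served as the neutral condition. Each well held 2,000 cells given 5-fluorouridine plus compound; after 16 hr at 37 °C/5% CO2, ONE-Glo was added and luciferase measured 30 min later.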
# TDP1 inh = blocks human tyrosyl-DNA phosphodiesterase 1; Q9NUW8; recombinant TDP1, AlphaScreen DNA substrate cleavage; Potency, µM (top dose mostly 130 µM), without a hit: top-dose activity change, negative = inhibition, usual class: inhibitors; 350,000 tested, 0.28% active; AID 485290; also: potency is read from the fitted curve at half-maximal effect; nearly all actives have a fitted effect of over 40% in size
# Target sequence (Q9NUW8 whole entry, looked up): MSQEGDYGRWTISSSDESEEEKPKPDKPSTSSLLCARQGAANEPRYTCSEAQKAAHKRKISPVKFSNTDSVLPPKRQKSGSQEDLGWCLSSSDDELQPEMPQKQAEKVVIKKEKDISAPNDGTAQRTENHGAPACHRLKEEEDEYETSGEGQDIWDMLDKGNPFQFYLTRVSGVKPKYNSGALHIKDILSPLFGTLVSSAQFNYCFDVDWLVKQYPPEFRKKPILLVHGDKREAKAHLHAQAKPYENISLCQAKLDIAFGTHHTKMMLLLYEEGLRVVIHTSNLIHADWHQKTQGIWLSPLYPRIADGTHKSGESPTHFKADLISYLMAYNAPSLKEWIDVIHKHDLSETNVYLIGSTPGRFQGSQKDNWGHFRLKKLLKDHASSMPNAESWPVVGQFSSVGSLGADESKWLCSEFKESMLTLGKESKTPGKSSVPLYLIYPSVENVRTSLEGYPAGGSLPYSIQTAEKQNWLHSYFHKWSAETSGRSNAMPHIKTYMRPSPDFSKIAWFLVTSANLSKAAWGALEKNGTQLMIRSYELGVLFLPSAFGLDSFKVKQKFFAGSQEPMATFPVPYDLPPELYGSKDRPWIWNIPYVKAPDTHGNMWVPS
#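 Recombinant human Tdp1 (E. coli-expressed, 1 nM final) preincubated with compounds 15 min at room temperature, then 5'-biotin/3'-phosphotyrosine-FITC DNA substrate (15 nM final) added for 5 min. AlphaScreen beads (10 ug/ml final) added 10 min; cleavage lowers signal.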
# TDP1 cell noCPT = qHTS for Inhibitors of human tyrosyl-DNA phosphodiesterase 1 (TDP1): qHTS in cells in absence of CPT; DT40 Tdp1-/- hTDP1 cells, no CPT, ATP luminescence, 48 h; 420,000 tested, 15% active; AID 686978, 2013; Potency, µM (highest dose often 46.2 µM), inactives show top-dose activity change, negative = growth inhibition, most hits filed as inhibitors; also: potency is read from the fitted curve at half-maximal effect; nearly all actives have a fitted effect of over 55% in size
#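 Camptothecin absent (DMSO only). Human TDP1-complemented DT40 knockout cells, 400 cells/well, 37 °C for minimum 48 hr; ATP measured via CellTiter-Glo, 30 min dark incubation, luminescence.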
# Active calls of the source: *; ? = inconclusive; · = no result shown; [ ] = dose if it differs, or a comment. Unless noted, calls follow the shape of the dose curve; as a rule, active = well fitted curve in the direction sought with a large enough effect; inconclusive = small, poorly fitted or top-dose-only effect, or another doubt; inactive = no such curve, though single readings can be large; an effect the other way counts as inactive or inconclusive. % is scaled to controls: 0 for no effect and ±100 for the full control effect.
SMILES,Giardia kill,TDP1 cell CPT,IL1B secr inh,ELG1 repair inh,TDP1 inh,TDP1 cell noCPT
COc1ccc(C2c3c(n(C)c4ccccc34)C(=O)N2CC(=O)Nc2cccc(Cl)c2C)cc1 (stereo unspecified),·,?,·,·,3%,?
COc1cccc(-n2c(SCC(=O)N3CCCc4ccccc43)nc3c([nH]c4ccccc43)c2=O)c1,·,?,·,·,7%,?
Cc1c(C(=O)N2CCOCC2)c(S(=O)(=O)Nc2ccccc2)c(C)n1C,6,2%,-9,13%,4%,-9%
Cc1[nH]c2ccccc2c1C(=O)CN1CCCCC1CCO (stereo unspecified),-1,?,11,1%,3%,16µM*
Oc1cccc(NC(=S)Nc2ccc(SC(F)F)cc2)c1,-7,4%,-58*,16%,6%,?
CCCCNC(=O)C(NC(=O)c1ccc(C)cc1)C(=O)c1ccccc1 (stereo unspecified),·,-2%,23,·,·,-25%
CSc1ncccc1C(=O)OCC(=O)c1cccs1,3,2%,31,2%,-2%,-7%
C=C(C)C1CC=C(C)/C(=N/NC(=S)Nc2ccccc2)C1 (stereo unspecified),6,12µM*,13,5%,0%,6.5µM*
Cc1ccc(NC(=O)CC2SC(=O)N(c3ccccc3)C2=O)cc1 (stereo unspecified),0,9.2µM*,29,18%,10%,7.3µM*
CN(C(=O)c1cccc(NC(=O)Cc2ccc(NC(=O)C3CCN(C(=O)CCc4ccccc4)CC3)cc2)c1)C1CCCCC1,-1,21µM*,-9,·,·,15µM*
CCOc1ccc2oc(=O)cc(CN3CCOCC3)c2c1,-8,15%,3,3%,·,-2%
CCCN(CC1CC1)c1nc(N)c(C#N)c(CC#N)c1C#N,7,?,0,?,3%,18µM*
COc1ccc(/C=N\NS(=O)(=O)c2ccc(C)cc2)cc1COc1ccccc1[N+](=O)[O-],-20,?,-20,16µM*,4%,?
CCc1ccccc1NC(=O)Cc1ccc(-n2c(C)nc3cccnc32)cc1,·,?,·,·,0%,?
COc1cccc(-c2nc(CS(=O)CC(=O)N3CCN(c4cccc(C(F)(F)F)c4)CC3)c(C)o2)c1 (stereo unspecified),·,13µM*,·,·,5%,13µM*
Cc1ccc(C(=O)Oc2oc(-c3ccco3)nc2C=Nc2ccc(Cl)cc2)cc1,-2,18µM*,-51*,?,6%,23µM*
N#CC1=C(Nc2ccccc2Cl)SC(c2ccccc2O)NC1=O (stereo unspecified),-5,21µM*,-1,?,9%,?
CCOc1ccccc1C(=O)NC1CCNCC1,-13,5%,-3,-1%,·,21%
Cc1ccc(-c2nn3c(-c4ccccc4)nnc3c3ccccc23)cc1,·,8%,·,·,0%,-18%
Cc1cc(C)c(C(=O)N2CCCC(CNS(=O)(=O)N(C)C)C2)o1 (stereo unspecified),21,-7%,25,?,1%,17%
COc1ccc(-c2ccc(NS(=O)(=O)c3cc(C)c(C)cc3C)cc2)nn1,·,21µM*,·,·,5%,?
CCn1nnc(NC(=O)c2cccc(-c3cc4ccccc4oc3=O)c2)n1,-1,-13%,-4,?,0%,?
FC(F)(F)C(F)(F)C(F)(F)c1nc2ccccc2[nH]1,·,-24%,·,·,·,-5%
Cc1oc2c(c(C)cc3oc(=O)c(CC(=O)NCCc4ccccc4F)c(C)c32)c1C,·,?,·,·,0%,?
CC1CCCC(NC(=O)CCCCCn2c(=S)[nH]c3ccsc3c2=O)C1C (stereo unspecified),·,?,26,·,·,?
SMILES,Giardia kill,TDP1 cell CPT,IL1B secr inh,ELG1 repair inh,TDP1 inh,TDP1 cell noCPT
N=c1sccn1CC(=O)Nc1cccc(S(=O)(=O)N2CCCCCC2)c1,-2,?,-2,?,5%,21µM*
COc1ccc(-n2cc(C(=O)NCCc3cc(OC)ccc3OC)c3ccccc3c2=O)cc1,·,16µM*,·,·,12%,21µM*
CCc1ccc(NC(=O)CC2C(=O)N(c3cccc(C)c3)C(=O)N2Cc2ccco2)cc1 (stereo unspecified),·,16µM*,·,·,6%,26µM*
COc1ccc(NS(=O)(=O)c2ccc(O)c(NS(=O)(=O)c3ccc(NC(C)=O)cc3)c2)cc1,-5,-15%,13,-2%,1%,24%
CC(=O)Nc1ccc(NCC(=O)c2ccccc2)cc1,1,?,69,5%,-2%,?
COCCN(C(=O)CSc1nnc(-c2cccc(F)c2)n1N)c1c(N)n(CC(C)C)c(=O)[nH]c1=O,3,-15%,-4,10%,1%,14%
CCCN(CC(=O)Nc1cc(C)on1)CC(=O)Nc1ccccc1C,8,5%,11,2%,0%[56.1 µM],-3%
CN(Cc1ccc(OCC(O)CN2CCCCC2)cc1)Cc1ccnc2ccccc12 (stereo unspecified),22,9.2µM*,-15,-20%,·,4.6µM*
O=C(CN1C(=O)NC2(CCCC2)C1=O)Nc1cc(Cl)ccc1N1CCCCC1,17,-13%,0,-2%,5%,-25%
NC(Cc1ccc(C(F)(F)F)cc1)c1csc(Nc2cc(NCc3ccco3)ncn2)n1 (stereo unspecified),·,21µM*,?,·,·,16µM*
O=C(Nc1cccnc1)c1ccc(-c2ccc(Cl)cc2)o1,3,-5%,-8,?,5%,-12%
CC(C)c1cc(C(=O)N/N=C/c2cccnc2)n[nH]1,-5,0%,-1,-1%,0%,-3%
O=C(Cn1cc(CCO)nn1)N1CCNCC1,-4,-4%,10,6%,4%,-5%
CC(=O)N1c2ccc(S(=O)(=O)NCC3CCC(C(=O)N(C)Cc4ccccc4)CC3)cc2CC1C (stereo unspecified),-9,?,0,-25%,3%,?
O=C(Nc1ccccc1)c1ccc(-c2ccccc2C(F)(F)F)o1,-1,?,-1,?,-14%,21µM*
O=C(NNS(=O)(=O)c1ccc(Cl)cc1)c1cnn(-c2ccccc2)c1-n1cccc1,3,1.5µM*,4,1%,3%,2.1µM*
Cc1cccc(Nc2nnc(SCC(=O)Nc3ccccc3[N+](=O)[O-])s2)c1,-24,?,7,-16%,7%,16µM*
